{
  "source": "PubChem BioAssay AID2732",
  "about": "(Emory University Molecular Libraries Screening Center, 2010)",
  "note": "Out of some 220,000 compounds screened, about 8,200 (3.7%) were called active. The full list was thinned out, with actives kept by preference. Unmarked numbers belong to inactive results.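 How the source made its calls: active means compounds that reduced the stress-induced luciferase reporter signal by more than about 70% of percent inhibition (limit read from the data); inactive means the rest.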",
  "data": [
    {"test": "blockers of ER-stress CHOP reporter expression – cell-based, unfolded protein response, luciferase reporter, primary screen (AID 2732);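 further: 0% = tunicamycin plus vehicle and 100% = wells without tunicamycin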", "settings": "CHO-K1 CHOP-promoter luciferase, tunicamycin-induced, 15-18 h; at 10 µM; active compounds read high", "values": [
      {"molecule": "COc1ccc(CCNC(=O)C(=O)NCC2CCNCC2)cc1OC", "inhibition": "-6.48%"},
      {"molecule": "CCc1ccc(-c2nn(-c3ccccc3)cc2CSC(=N)N)cc1", "inhibition": "103% (active)"},
      {"molecule": "C=C(C)C(=O)Nc1cccc(C2=NOC3(C2)C[C@H](C(N)=O)N(C(=O)C(c2ccccc2)c2ccccc2)C3)c1", "note": "(some centres not stated)", "inhibition": "-8.97%"},
      {"molecule": "CC(C)Cn1c(CN(Cc2ccccc2)Cc2ccccc2)nc2c1c(=O)n(C)c(=O)n2C", "inhibition": "95% (active)"},
      {"molecule": "CCN(c1ccc(NC(=O)COC(=O)CCc2nc3ccccc3n2-c2ccccc2)cc1)C(C)C", "inhibition": "79% (active)"},
      {"molecule": "CCOc1ccc(S(=O)(=O)n2ccnc2)c2ccccc12", "inhibition": "4.14%"},
      {"molecule": "Cc1ccc2cc(/C=N/NC(=O)[C@@H]3CCCN3)c(Cl)nc2c1", "inhibition": "13.2%"},
      {"molecule": "O=C(NCc1ccc(F)cc1)C1CCC(CNc2c(N3CCOCC3)c(=O)c2=O)CC1", "note": "(configuration not stated)", "inhibition": "-4.35%"},
      {"molecule": "Cc1noc(C)c1S(=O)(=O)N1CCCC(C(=O)Nc2nccs2)C1", "note": "(configuration not stated)", "inhibition": "11.8%"},
      {"molecule": "CNc1ncnc2c1ncn2[C@@H]1O[C@H](CO)[C@H](O)C1O", "note": "(some centres not stated)", "inhibition": "10.8%"},
      {"molecule": "OC(CNCc1ccc2c(c1)OCO2)COc1ccccc1", "note": "(configuration not stated)", "inhibition": "-20.3%"},
      {"molecule": "CCCCNC(=O)OCCSCCS(=O)(=O)c1ccc(Cl)cc1", "inhibition": "8.82%"},
      {"molecule": "CCOc1ccc(S(=O)(=O)N2CCCCCC2)c2ccccc12", "inhibition": "71.1% (active)"},
      {"molecule": "N#C/C(=C\\N1CCOCC1)S(=O)(=O)c1ccc(Cl)cc1", "inhibition": "21.5%"},
      {"molecule": "COC(=O)Cc1ccc(Oc2ncc(C(F)(F)F)cc2Cl)cc1", "inhibition": "29.9%"},
      {"molecule": "NCCCCCC(=O)N/N=C/c1ccc2nccnc2c1", "inhibition": "16.6%"},
      {"molecule": "CCOC(=O)c1cc2cc(-c3c(C(=O)OCC)oc4cc(O)cc(O)c4c3=O)ccc2o1", "inhibition": "105% (active)"},
      {"molecule": "O=S(=O)(Nc1n[nH]c(C(F)(F)F)n1)c1ccccc1", "inhibition": "11.6%"},
      {"molecule": "COc1cc(/C=C2/C(=O)ON=C2C)ccc1OCc1ccccc1F", "inhibition": "-26.4%"},
      {"molecule": "CC1=C/C(=N\\S(=O)(=O)c2ccccc2)C(C(C)C)=CC1=O", "inhibition": "49.7%"},
      {"molecule": "O=c1c2ccccc2nc(CSc2nnnn2-c2ccccc2)n1-c1ccccc1", "inhibition": "32.4%"},
      {"molecule": "O=C(c1ccc(Cl)cc1)N1N=C(c2ccccn2)CC1(O)C(F)(F)F", "note": "(configuration not stated)", "inhibition": "6.12%"},
      {"molecule": "NS(=O)(=O)c1ccc(NC2=CC(c3ccc(F)cc3)N(c3ccc(S(N)(=O)=O)cc3)C2=O)cc1", "note": "(configuration not stated)", "inhibition": "-15.2%"},
      {"molecule": "Nc1nc(O)c(CC(=O)O)s1", "inhibition": "9.65%"},
      {"molecule": "O=C(Nc1cc(C(F)(F)F)ccc1Cl)C(=O)N1CCCCC1", "inhibition": "23.6%"},
      {"molecule": "CCn1c(SCC(=O)Nc2sc(C)c(C)c2C#N)nnc1C1CC1", "inhibition": "5.65%"},
      {"molecule": "CCn1c(=O)c2cc(C(=O)Nc3cccc(C(C)=O)c3)sc2c2ccccc21", "inhibition": "-10.2%"},
      {"molecule": "CCCn1c(C)cc(/C=C(\\C#N)C(=O)OCC(=O)Nc2cc(OC)c(OC)c(OC)c2)c1C", "inhibition": "9.36%"},
      {"molecule": "CCc1nc2sc3c(Cl)ncnc3c2c2c1CCCC2", "inhibition": "-17.1%"},
      {"molecule": "Cc1ccc(NC(=O)c2sc3nc(N)c(C#N)cc3c2N)cc1", "inhibition": "-25.7%"},
      {"molecule": "COc1ccc(-c2nc(CS(=O)CC(=O)N3CCc4ccccc4C3)c(C)o2)cc1", "note": "(configuration not stated)", "inhibition": "86.5% (active)"},
      {"molecule": "Clc1cccc(-c2nc(NCC3CCCO3)c3ccccc3n2)c1", "note": "(configuration not stated)", "inhibition": "14.2%"},
      {"molecule": "COc1ccc(-c2nn(C)c(=O)c3ccccc23)cc1CNC(=O)C1CCCCC1", "inhibition": "4.54%"},
      {"molecule": "CC(=O)/C(=N\\Nc1ccc(Cl)cc1Cl)Sc1cccc2cccnc12", "inhibition": "93.6% (active)"},
      {"molecule": "CSc1ccc(NC(=O)/C=C/C(=O)O)cc1", "inhibition": "6.47%"},
      {"molecule": "CC(C)(C)c1nc(NCC2CCCO2)c2nnn(Cc3ccccc3)c2n1", "note": "(configuration not stated)", "inhibition": "71.1% (active)"},
      {"molecule": "CCOC(=O)CN(Cc1ccc(OC)c(OC)c1)S(=O)(=O)c1ccc(OC)cc1", "inhibition": "-1.05%"},
      {"molecule": "COCc1cc(=O)oc2cc(NS(=O)(=O)c3ccc(C)cc3)ccc12", "inhibition": "9.01%"},
      {"molecule": "FC(F)(F)c1cc(-c2ccco2)nc(NCc2ccc(Cl)cc2)n1", "inhibition": "81.4% (active)"},
      {"molecule": "Cn1nc(C(F)(F)F)cc1C(=O)O", "inhibition": "13.6%"},
      {"molecule": "C=CCN(CC=C)S(=O)(=O)c1ccc(C(=O)Nc2sc3c(c2C(N)=O)CCCCC3)cc1", "inhibition": "41%"},
      {"molecule": "COc1ccc(-c2csc(N3CCN(Cc4ccc5c(c4)OCO5)CC3)n2)cc1", "inhibition": "86.8% (active)"},
      {"molecule": "O=C(Nc1ccc(S(=O)(=O)Nc2nccs2)cc1)c1cc(-c2ccncc2)nc2ccccc12", "inhibition": "7.48%"},
      {"molecule": "COc1cc(C(F)(F)F)c(C(=O)N(C)c2ccc(Cl)cc2)cn1", "inhibition": "13.6%"},
      {"molecule": "Cc1cc(NC(=O)OC(C)C)ccc1-c1ccc(NC(=O)OC(C)C)cc1C", "inhibition": "25.1%"},
      {"molecule": "Cc1cccc(-n2c(N)c(C(=O)N3CCN(C)CC3)sc2=S)c1", "inhibition": "-3.45%"},
      {"molecule": "COc1ccc(CN2CCOC2=O)cc1OC", "inhibition": "-5.21%"},
      {"molecule": "O=C(NCCN1CCOCC1)c1ccc2c(c1)N(Cc1ccc(Cl)cc1)CCS2", "inhibition": "15%"},
      {"molecule": "CCCCCCCCn1c2c(c(=N)c3c1CCC3)CCCC2", "inhibition": "75.5% (active)"},
      {"molecule": "Cc1cccc(OP(=O)(Nc2c(C)n(C)n(-c3ccccc3)c2=O)Oc2cccc(C)c2)c1", "inhibition": "71.4% (active)"},
      {"molecule": "CNC(=S)NNC(=O)c1oc2nc(-c3ccccc3)cc(-c3ccco3)c2c1N", "inhibition": "-27.7%"},
      {"molecule": "O=C(Cc1c(F)cccc1Cl)Nc1ncc([N+](=O)[O-])s1", "inhibition": "9.25%"},
      {"molecule": "COc1ccc(CCNC(=O)C(Sc2ccccn2)c2ccccc2)cc1OC", "note": "(configuration not stated)", "inhibition": "6.29%"},
      {"molecule": "Nc1nnnn1/N=C/c1cc([N+](=O)[O-])ccc1O", "inhibition": "6.19%"},
      {"molecule": "Cc1ccc(-c2noc(CSc3nnnn3-c3ccccc3)n2)cc1", "inhibition": "70.7% (active)"},
      {"molecule": "Cc1ccc(-c2csc(NC(=O)c3cccs3)n2)cc1", "inhibition": "78.4% (active)"},
      {"molecule": "O=C(Cc1ccccc1)Nc1c(Cl)ccc2nsnc12", "inhibition": "-1.48%"},
      {"molecule": "Cc1ccc(C(=O)NNC(=O)c2cccs2)cc1", "inhibition": "-31.6%"},
      {"molecule": "COc1ccc(NS(=O)(=O)c2ccc(NC(=S)NC(=O)/C=C/c3ccc(C)cc3)cc2)nn1", "inhibition": "95.5% (active)"},
      {"molecule": "COc1ccc(SC[C@H](Cc2ccccc2)N2CCN(CCc3ccccc3)CCC2=O)cc1", "inhibition": "26.9%"},
      {"molecule": "COc1cc2c(cc1OC)C(/C=C/c1ccco1)=NCC2", "inhibition": "1.07%"},
      {"molecule": "O=C(CSc1nnc(SCc2ccc(F)cc2)s1)Nc1ccc(C(=O)O)cc1", "inhibition": "-8.93%"},
      {"molecule": "O=C(CS(=O)(=O)c1ccc(C(F)(F)F)cn1)NNC(=O)c1ccccc1", "inhibition": "3.02%"},
      {"molecule": "Cc1cccc(Cn2c(SCCO)nc3c2c(=O)n(C)c(=O)n3C)c1", "inhibition": "16.8%"},
      {"molecule": "Cc1ccc(-c2nc(CS(=O)CC(=O)N3CCN(c4ncccn4)CC3)c(C)o2)cc1", "note": "(configuration not stated)", "inhibition": "44.5%"},
      {"molecule": "C/C=C\\C=C\\C(=O)N1CC2(CC(c3cccc(NC(=O)/C(C)=C\\C)c3)=NO2)C[C@H]1C(N)=O", "note": "(some centres not stated)", "inhibition": "-9.78%"},
      {"molecule": "CC1(C)CCCC2=C1CC1C(=O)N(c3ccccc3)C(=O)C1C2", "note": "(configuration not stated)", "inhibition": "12%"},
      {"molecule": "Cc1ccc(OCC(=O)N/N=C\\c2ccco2)c(C)c1", "inhibition": "12.7%"},
      {"molecule": "COc1ccc(C(C(=O)NC(C)(C)C)N(C(=O)Cn2nnc3ccccc32)c2ccc(C(C)=O)cc2)cc1O", "note": "(configuration not stated)", "inhibition": "-13.6%"},
      {"molecule": "Nc1c(C(=O)c2cccs2)sc2nsc(SCCN3CCCCC3)c12", "inhibition": "-55.6%"},
      {"molecule": "O=[N+]([O-])c1ccc(N2CCSCC2)cc1O", "inhibition": "13.8%"},
      {"molecule": "COC(=O)C1=CN(C)C=C(C(=O)OC)C1c1ccc(Cl)cc1Cl", "inhibition": "78.2% (active)"},
      {"molecule": "CCOC(=O)c1c(NC(=O)CSc2nnc(CNc3ccc(C)cc3C)o2)sc(C)c1C", "inhibition": "80.7% (active)"},
      {"molecule": "CCCN1CNC(=S)N(CCc2ccccc2)C1", "inhibition": "1.62%"},
      {"molecule": "O=C(Nc1ccc(C(=O)O)cc1)/C(=C/c1ccc([N+](=O)[O-])cc1)NC(=O)c1ccccc1", "inhibition": "-5.43%"},
      {"molecule": "O=C(Nc1cccc(C(F)(F)F)c1)c1cnccn1", "inhibition": "-10.5%"},
      {"molecule": "Cc1cccc(-c2noc(-c3ccc(F)cc3)n2)c1", "inhibition": "12%"},
      {"molecule": "Cn1c(=N)n(CC(O)c2ccccc2)c2ccccc21", "note": "(configuration not stated)", "inhibition": "14.2%"},
      {"molecule": "COc1cc(NC(=O)c2cncc(-c3ccc(C#N)cc3)c2)cc(C(=O)Nc2cccc(C(F)(F)F)c2)c1", "inhibition": "22.1%"},
      {"molecule": "C=CS(=O)c1sc(Cl)c(N2CCOCC2)c1[N+](=O)[O-]", "note": "(configuration not stated)", "inhibition": "106% (active)"},
      {"molecule": "NNC(=O)c1cccc(COCC(F)(F)C(F)F)c1", "inhibition": "-3.75%"},
      {"molecule": "COc1ccc(CCNC(=O)C2CC3Cn4c(nc5cc(C)c(C)cc54)C3N2C)cc1", "note": "(configuration not stated)", "inhibition": "-11.2%"},
      {"molecule": "COc1ccc(OCC(O)CNCCNc2nccc(C(F)(F)F)n2)cc1", "note": "(configuration not stated)", "inhibition": "3.94%"},
      {"molecule": "Cc1cccc(NC(=O)c2sc3nc4c(c(-c5ccco5)c3c2N)CCC4)c1", "inhibition": "34.4%"},
      {"molecule": "CCOC(=O)c1ccc(N2C(=O)CC(N(C)Cc3ccccc3)C2=O)cc1", "note": "(configuration not stated)", "inhibition": "40.7%"},
      {"molecule": "O=C(O)Cc1csc(NC(=O)CSc2nnnn2-c2ccc(O)cc2)n1", "inhibition": "-5.01%"},
      {"molecule": "CC/C(=N\\NC(=S)NC(C)C)c1ccc(OC(F)F)cc1", "inhibition": "11.9%"},
      {"molecule": "COc1c(C=O)c(CCN(C)C(=O)c2ccc(F)cc2)cc2c1OCO2", "inhibition": "-10.2%"},
      {"molecule": "Cc1ccc(S(=O)(=O)NCCSc2ccccc2)cc1[N+](=O)[O-]", "inhibition": "33.3%"},
      {"molecule": "CCn1cc(C(=O)NCC2COc3ccccc3O2)c2cc(OC)c(OC)cc2c1=O", "note": "(configuration not stated)", "inhibition": "19.1%"},
      {"molecule": "COCCNC(=S)N1CCN(C)CC1", "inhibition": "-18.1%"},
      {"molecule": "NC(=O)C1=C[C@@H](c2csc3ccccc23)C[C@@H](OCc2ccc(CO)cc2)O1", "inhibition": "36.3%"},
      {"molecule": "O=C(CNc1ccc(F)cc1F)NC(=O)NCc1ccco1", "inhibition": "10.8%"},
      {"molecule": "CSc1nnc(-c2ccc(C(F)(F)F)cn2)o1", "inhibition": "-2.28%"},
      {"molecule": "O=C(NCCCc1ccccc1)C1CCC(CNc2c(N3CCCCC3)c(=O)c2=O)CC1", "note": "(configuration not stated)", "inhibition": "0.92%"},
      {"molecule": "CCOc1ccc(N2CC(C(=O)N/N=C/c3sccc3C)CC2=O)cc1", "note": "(configuration not stated)", "inhibition": "17.4%"},
      {"molecule": "CCC(C)Cn1c(O)cc2nn(-c3nc4ccccc4s3)c(=O)c-2c1C", "note": "(configuration not stated)", "inhibition": "83.7% (active)"}
    ]}
  ]
}
